# Screens as filed in PubChem.
# ROMK primary – ROMK potassium channel modulators, primary screen, cell-based, thallium flux, MLSMR library | ATP-sensitive inward rectifier potassium channel 1 (Homo sapiens), P48048 | AID 1918, 2009 | Tet-inducible ROMK, thallium flux fluorescence; actives lie on both sides | 130,000 compounds, 2% hits | B-score at 10 µM;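 active means signal ratio slope over the read window, or its plate-corrected B-score, at least 3 SD from the plate mean, either direction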;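 further: B-score of the F/F0 ratio slope over 7 to 12 s after thallium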
# Cl transport mod – KCC2 cotransporter modulators, thallium flux, primary screen, cell-based, HEK293 KCC2, FluoZin-2 fluorescence, MLSMR; Solute carrier family 12 member 5 (Homo sapiens), Q9H2X9; KCC2 cells, thallium flux FluoZin-2 fluorescence; B-score of Tl+ flux slope (higher = more flux/activation; lower = inhibition) at 10 µM; 190,000 compounds, 2.2% hits;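 active means thallium flux slope and its plate-corrected score both differing from the plate sample mean at a set confidence after two filtering rounds, in either direction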;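 further: slope of fluorescence scaled to starting intensity during 10 to 20 s after thallium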
# Target sequence (Q9H2X9 whole entry, looked up): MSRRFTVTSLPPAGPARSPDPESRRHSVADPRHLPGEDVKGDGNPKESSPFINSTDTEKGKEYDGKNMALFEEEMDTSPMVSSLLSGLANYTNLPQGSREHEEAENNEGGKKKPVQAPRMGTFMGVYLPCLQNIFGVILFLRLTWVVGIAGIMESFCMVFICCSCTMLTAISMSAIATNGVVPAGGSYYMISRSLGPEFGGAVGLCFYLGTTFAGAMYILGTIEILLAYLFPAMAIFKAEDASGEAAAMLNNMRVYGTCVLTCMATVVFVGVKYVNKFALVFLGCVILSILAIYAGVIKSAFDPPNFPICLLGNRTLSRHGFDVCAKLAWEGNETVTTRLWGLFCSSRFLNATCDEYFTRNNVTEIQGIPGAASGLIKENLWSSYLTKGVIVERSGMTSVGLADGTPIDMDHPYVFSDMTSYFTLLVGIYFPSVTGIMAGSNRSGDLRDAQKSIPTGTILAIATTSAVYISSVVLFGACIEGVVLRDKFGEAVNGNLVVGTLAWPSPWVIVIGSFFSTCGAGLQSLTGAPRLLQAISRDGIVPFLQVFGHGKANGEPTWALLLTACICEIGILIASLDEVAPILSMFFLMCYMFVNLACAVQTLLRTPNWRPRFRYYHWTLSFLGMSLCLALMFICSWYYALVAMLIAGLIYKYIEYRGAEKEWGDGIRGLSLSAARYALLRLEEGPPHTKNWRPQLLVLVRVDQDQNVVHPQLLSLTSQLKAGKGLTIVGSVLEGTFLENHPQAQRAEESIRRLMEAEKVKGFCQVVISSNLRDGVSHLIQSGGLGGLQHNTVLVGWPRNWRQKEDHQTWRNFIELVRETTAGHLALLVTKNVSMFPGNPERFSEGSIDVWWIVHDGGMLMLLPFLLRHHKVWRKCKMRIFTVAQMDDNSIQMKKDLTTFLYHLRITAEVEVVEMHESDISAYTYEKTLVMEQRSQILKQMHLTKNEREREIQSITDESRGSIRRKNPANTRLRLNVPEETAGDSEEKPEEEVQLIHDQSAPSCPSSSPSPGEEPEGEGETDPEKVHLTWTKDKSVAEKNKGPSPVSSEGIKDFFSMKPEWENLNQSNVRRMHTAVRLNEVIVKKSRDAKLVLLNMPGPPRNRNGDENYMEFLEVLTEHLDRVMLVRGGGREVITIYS
# WT yeast gro inh – growth inhibition of WT strain, primary screen, mitochondrial fusion inhibitor project, WT and mutant strains, chemical genetic; mitochondrial fusion phenotypic screen; inhibition, % at 10 µM; 190,000 compounds, 2.1% hits; in the data active means inhibition above about 58%; tested in S. cerevisiae
# Lmaj promast – Leishmania major promastigote growth inhibition, primary screen | Leishmania major promastigotes, resazurin fluorescence viability | inhibition, % at 10 µM | 200,000 compounds, 9% hits | AID 1063, 2008; in the data active means inhibition above about 50%;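 further: promastigotes grown with compound for 44 hours at 28 °C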
# Calpain2 inh – inhibitors of pig calpain II, primary screen, biochemical, fluorogenic peptide substrate, 1536-well | purified calpain II, 30 min | inhibition, % at 16 µM | 220,000 compounds, 0.37% hits | AID 1236, 2008;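 active means inhibition above about 50%, limit read from the data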
# KCC2 sec1 – KCC2 modulators in sodium-free buffer, confirmation, cell-based, HEK293 KCC2, thallium flux, secondary assay; shares compounds with Cl transport mod; FluoZin2 fluorescence; stronger effect = higher value; normalised thallium flux (F/F0 slope) at 10 µM; 3,700 compounds, 15% hits; AID 1713, 2009;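 active means thallium flux slope above the same plate's solvent-only control mean plus 3 SD; inconclusive means the two replicate wells disagree; inactive means no significant difference from solvent-only control wells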
# KCC2 bumet counter – thallium flux persisting under bumetanide in KCC2 cells, confirmation, counter-screen for KCC2 modulator project, cell-based, HEK293 KCC2, FluoZin2, secondary assay 3. 3,700 compounds, 49% hits. AID 1714, 2009. shares compounds with Cl transport mod. normalized thallium flux at 10 µM. HEK293-KCC2 + bumetanide/ouabain; stronger effect = higher value;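 active means thallium entry rate above the same plate's blocked-transporter control wells by more than 3 SD; inconclusive means the two repeat wells disagree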;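 further: raw slope of fluorescence over initial fluorescence between 10 and 20 s after thallium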
# KCC2 secondary2 – KCC2 modulators without ouabain present, confirmation, cell-based, HEK293 KCC2, thallium flux, FluoZin2, secondary assay 2; shares compounds with Cl transport mod; thallium flux FluoZin2 fluorescence; actives lie on both sides; F/F0 rise rate, 10–20 s post-thallium; normalized thallium flux at 10 µM; 3,700 compounds, 23% hits;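 active means thallium flux slope more than 3 SD above or below the plate's solvent-only control mean, mostly below; inconclusive means the two repeat wells disagreed; inactive means no significant shift from solvent-only controls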;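 further: raw slope with 0.1% DMSO as baseline and bumetanide as block control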
# HEK293 Tl flux – thallium flux modulation in parental HEK cells, confirmation, counter-screen for KCC2 modulator project, cell-based, counterscreen 1; shares compounds with Cl transport mod; HEK293 parental cells, thallium flux FluoZin2, ouabain; baseline-ratio fluorescence slope, 10–20 s after thallium; thallium flux rate (normalised fluorescence) at 10 µM; 3,700 compounds, 46% hits; AID 1716, 2009;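 active means thallium flux rate significantly above the same plate's solvent-only control wells, beyond their mean plus 3 SD; inconclusive means the two replicate wells gave conflicting results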
# KCC2 ouabain – KCC2 inhibitors and activators, ouabain retest, confirmation, HEK-KCC2 cells; shares compounds with Cl transport mod; HEK293-KCC2, thallium flux FluoZin2 fluorescence; bidirectional: low = inhibitor, high = activator; raw Tl+ flux slope (below DMSO = inhibition, above = activation) at 10 µM; 3,700 compounds, 48% hits;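 active means thallium flux slope beyond 3 SD from same-plate DMSO control mean in most replicates, usually higher, sometimes lower; inconclusive means repeat tests gave conflicting results; inactive means no significant difference from controls in most replicates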;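 further: slope of initial-normalized fluorescence between seconds 10 and 20 after thallium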
# HEK counter2 – native HEK Tl+ uptake effects, second counter-screen – HEK cells, counterscreen 2, counter-screen for KCC2 modulator project, confirmation; shares compounds with Cl transport mod; HEK293 parental, thallium flux FluoZin-2 fluorescence slope; thallium flux slope at 10 µM; 3,700 compounds, 33% hits;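 active means thallium flux slope above the same plate's solvent-control mean plus 3 SD in both duplicate wells; inconclusive means duplicate wells that disagreed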;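 further: run without ouabain in cells lacking the KCC2 cotransporter; slope of fluorescence scaled to its starting value between 10 and 20 s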
# * marks the source's active call; other numbers are inactive results; ? = inconclusive; . = not tested or not shown; ! = a repeat was not active. This is a sample that favours compounds with a hit; in the whole collection about 12% have one here.
SMILES,ROMK primary,Cl transport mod,WT yeast gro inh,Lmaj promast,Calpain2 inh,KCC2 sec1,KCC2 bumet counter,KCC2 secondary2,HEK293 Tl flux,KCC2 ouabain,HEK counter2
O=c1oc(-c2ccc(F)cc2)nc2ccsc12,0.69,.,-7,-3,5,0.0061,0.005,0.032,?,0.017*,0.01
COc1ccc(C(=O)NC(=S)NNC(=O)[C@H]2C[C@@H]2c2ccccc2)cc1OC,.,5.8,.,.,-44,.,.,.,.,.,.
Cc1ccc(NC(=S)NCCSc2ccc(Cl)cc2)cc1,0.021,1.9,25,28,12,.,.,.,.,.,.
Cc1nc2c(-c3ccccc3)c(C)nn2c(C)c1CCC(=O)NCc1ccco1,.,.,12,-4,12,.,.,.,.,.,.
Cc1ccc(C(=O)CSc2ncnc3sc4c(c23)CCC(C)C4)cc1 (configuration not stated),.,4.2*,-11,-4,-21,?,0.037*,0.037,?,?,0.012
Cc1cccc(NC(=S)NNC(=O)c2csc(C)c2)c1,0.46,4.5*,-3,1,-16,?,0.019*,0.035,0.017*,?,0.019*
CC(C)n1c(SCC(=O)Nc2ccccc2N2CCOCC2)nc2c1c(=O)n(C)c(=O)n2C,.,.,4,12,-16,0.0065,0.0042,0.03,0.0075,0.018,0.0098
Cc1cccc(N2CCN(C(=O)Cn3cnc4c3c(=O)n(C)c(=O)n4C)CC2)c1C,-0.72,0.68,-1,5,15,.,.,.,.,.,.
NC(=S)N=Nc1c(O)n(Cc2ccccc2)c2ccccc12,.,8.8*,-6,-6,-9,0.0074,0.0083*,0.034,0.011*,?,?
O=C(Nc1ccc(Cl)cn1)C1CCCN1S(=O)(=O)c1ccc(Cl)cc1 (configuration not stated),0.58,.,9,53*,13,0.0082,0.007,0.033,?,0.024,0.0099
Cc1ccc(-n2[nH]c(C)c(/C=N/Nc3ccc([N+](=O)[O-])cc3[N+](=O)[O-])c2=O)cc1,.,-4.7*,47,-18,19,0.0064,0.011*,0.03,0.0072,?,0.0095
Cc1ccc2nc(N3CCN(Cc4ccc(F)cc4)C3=O)c(C)cc2c1,-2.1,.,17,2,22,0.016,0.0051,0.024*,0.007,0.013,0.0099
Cc1ccc(-n2nnnc2SCC(=O)Nc2ncc(Cc3ccccc3Cl)s2)cc1,.,0.061,9,1,33,.,.,.,.,.,.
c1ccc(CSc2nnc(NC3=NCCCCC3)s2)cc1,-0.58,.,22,9,-9,0.0076,0.0052,0.028,0.0072,0.034*,0.01
O=c1cc(-c2cccc(Br)c2)oc2cccc(O)c12,.,1.1,.,.,-7,.,.,.,.,.,.
Cc1ccc(S(=O)(=O)N(C)c2ccc(C(=O)N3CCc4ccccc4C3)cc2)cc1,-0.33,-4.8*,33,0,30,0.014,0.0039,0.024*,?,0.013*,0.0095
COc1cc(/C=N/Nc2nc(Nc3ccccc3)nc(N3CCOCC3)n2)ccc1OC(=O)c1ccco1,0.72,1.1,7,22,-112,.,.,.,.,.,.
COc1ccccc1C(=O)N/C(=C\c1ccc(Br)cc1)C(=O)NCCC(=O)O,0.006,-1.4,-21,-10,-30,.,.,.,.,.,.
CCC(C)[C@@H](C(=O)N1CCNCC1)n1cc(CCCN=C(N)N)nn1 (some centres not stated),.,0.18,4,3,14,.,.,.,.,.,.
CCCC(c1nnnn1CC1CCCO1)N1CCN(c2nc3ccccc3s2)CC1 (configuration not stated),.,-3.8*,6,94*,-15,0.0063,0.004,0.027,0.0068,0.013*,0.0089
Cc1ccc(N/N=C/c2c(C)c(C#N)c(=O)n(C)c2O)cc1C,2.1,-3.9*,27,80*,-4,0.01,0.0065,0.035,?,0.019,0.011
COc1cc(S(=O)(=O)NCCN2CCOCC2)c(OC)cc1Cl,-0.0056,0.71,-3,-1,8,.,.,.,.,.,.
O=[N+]([O-])c1ccc(-c2nc(=S)c3c(o2)CCCC3)cc1,0.83,34*,2,-4,2,0.018*,0.027*,0.038,0.033*,0.042*,0.016*
COc1ccc(NS(=O)(=O)c2cccc(C(=O)O)c2)cc1,0.4,0.44,-5,-5,-24,.,.,.,.,.,.
O=C(COC(=O)Cc1ccc(Cl)cc1)Nc1ccccc1-c1ccccc1,.,-0.91,5,-3,19,.,.,.,.,.,.
SMILES,ROMK primary,Cl transport mod,WT yeast gro inh,Lmaj promast,Calpain2 inh,KCC2 sec1,KCC2 bumet counter,KCC2 secondary2,HEK293 Tl flux,KCC2 ouabain,HEK counter2
O=C(Cn1cnc2c(nnn2Cc2ccc(F)cc2)c1=O)N1CCCc2ccccc21,-0.47,-4*,-2,-1,-5,0.016,0.0051,0.025*,0.0077,0.015,0.011
Cc1cc(C(=O)NNC(=S)NCC(C)C)cs1,.,1.1,5,2,12,.,.,.,.,.,.
CCN(CC)CCn1c(=S)[nH]c2ccc(Cl)cc2c1=O,.,25*,2,5,13,0.01,0.017*,0.038,?,0.03*,0.014
CC(=O)C1=C(O)C(=O)N(Cc2ccco2)C1c1ccc2c(c1)OCO2 (configuration not stated),.,0.27,20,-1,-6,.,.,.,.,.,.
COC(=O)c1c(NS(=O)(=O)c2ccc3ccccc3c2)sc2c1CCCC2,2.3,27*,37,0,-201,0.0071,0.065*,0.058*,0.057*,0.057*,0.039*
CC(C)NC(=O)CSc1nc(Cc2cccs2)nc2ccccc12,.,2.4,-30,-1,-4,.,.,.,.,.,.
CCC(C)NC(=O)COC(=O)Cc1sc(N)nc1-c1ccc(C)cc1 (configuration not stated),-0.06,-0.31,6,-3,-29,.,.,.,.,.,.
